Assay [1] concerns the target Luciferin 4-monooxygenase (Photinus pyralis) (UniProt P08659). As to the kind of experiment: qHTS assay to identify small molecule inhibitors of firefly luciferase (AID 1224835). Note: % is set by controls: 0 for no effect and ±100 for the full control effect; nearly all actives have a fitted effect of over 25% in size. The method, boiled down: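 Biochemical qHTS: compounds run as interplate titrations against purified firefly enzyme, with D-luciferin and ATP each at its KM concentration. Light output recorded by CCD imaging.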

In assay [2] the target is Nuclear receptor subfamily 1 group I member 3 (Homo sapiens) (UniProt Q14994). The assay is described as follows: qHTS assay to identify small molecule antagonists of the constitutive androstane receptor (CAR) signaling pathway (AID 1224838). Note: nearly all actives have a fitted effect of over 40% in size. Note: potency is the fitted concentration of half-maximal effect. The method, boiled down:
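Compounds were titrated across 15 concentrations onto HepG2 cells double-stably expressing hCAR and a CYP2B6-2.2kb reporter, together with 50 nM CITCO (final). After 24 h at 37 C, luciferase activity was measured by luminescence.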

Assay [3] has the same target. The assay is described as follows: qHTS assay to identify small molecule agonists of the constitutive androstane receptor (CAR) signaling pathway (AID 1224839).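 Note: HepG2 cells stably carrying human CAR and a CYP2B6 luciferase reporter; % is set by controls: 0 for no effect and ±100 for the full control effect; nearly all actives have a fitted effect of over 15% in size.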 The gist of the method:
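Luminescence read-out (ONE-Glo, 30 min, room temperature) from double-stable HepG2-CYP2B6-hCAR cells exposed 24 h to 15-point compound series in presence of 0.75 uM PK11195 final.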

Assay [4] can be described thus: qHTS assay to identify small molecule antagonists of the estrogen related receptor signaling pathway with the pleiotropic PPARgamma coactivator (PGC) from Tox21 10K library - cell viability counter screen (AID 1224840; active = well fitted cell-killing curve with a large enough effect in the repeat runs, not every such curve was filed as active; note: potency is the fitted concentration of half-maximal effect; nearly all actives have a fitted effect of over 40% in size). The gist of the method: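 Step one, plate 2,000 PGC/ERR cells per well; step two, incubate 6 h at 37 C/5% CO2; step three, pin-transfer compounds; step four, incubate 17.5 h; step five, add CellTiter-Fluor and read fluorescence after 30 min.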

A short description of assay [5]: qHTS assay to identify small molecule agonists of the hypoxia (HIF-1) signaling pathway - cell viability counter screen (AID 1224844; calls by dose curve; note: nearly all actives have a fitted effect of over 50% in size; note: potency is the fitted concentration of half-maximal effect). The gist of the method: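 Tox21 10K compounds were added to HRE-bla ME-180 cells (0.5% dialyzed FBS) and incubated 17 hrs at 37C; ATP-based CellTiter-Glo luminescence then reported cell viability in the same wells.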
Assay [6] can be described thus: qHTS assay to identify small molecule agonists of H2AX - cell viability counter screen (AID 1224847; calls by dose curve; note: nearly all actives have a fitted effect of over 30% in size; note: potency is the fitted concentration of half-maximal effect). The gist of the method:
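CHO-K1 wt, 1000 cells/well, o/n 37C; cpds 15 conc, 3 h 37C, 0.76% DMSO; CellTiter-Glo, 30 min RT, luminescence.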

Assay [7] is described as follows: qHTS RealTime-Glo MT Cell Viability Assay in HepG2 cells - 24 hour (AID 1224867). Note: nearly all actives have a fitted effect of over 50% in size. Note: potency is the fitted concentration of half-maximal effect. The method, boiled down:
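Real-time, nonlytic viability: 600 HepG2 cells/well mixed with NanoLuc enzyme plus prosubstrate; 5 h settle, compound (DMSO) added by pintool; luminescence monitored over 40 h at 37 C.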

Assay [8] in a line: qHTS RealTime-Glo MT Cell Viability Assay in HEK293 cells - 32 hour (AID 1224868). Note: potency is the fitted concentration of half-maximal effect; nearly all actives have a fitted effect of over 50% in size. The gist of the method:
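Cells + reagent dispensed (600 cells/well, HEK293) → 5 h at 37 C/5% CO2 → 23 nL compound in DMSO pinned → 40 h at 37 C → luminescence read at 0, 8, 16, 24, 32, 40 h.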

A short description of assay [9]: A CellTox Green Cytotoxicity Assay to monitor cytotoxicity in HEK293 cells - 0 hour (AID 1224869). Note: % is set by controls: 0 for no effect and ±100 for the full control effect; nearly all actives have a fitted effect of over 50% in size. The method, boiled down:
(§1)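 Cytotoxicity was tracked continuously in HEK293 cells by a DNA-binding dye excluded from viable cells. Compounds were transferred in DMSO 5 h after seeding; fluorescence was recorded at intervals up to 40 h.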

Assay [10] is described as follows: qHTS RealTime-Glo MT Cell Viability Assay in HepG2 cells - 40 hour (AID 1224870). Note: nearly all actives have a fitted effect of over 50% in size. Note: potency is the fitted concentration of half-maximal effect. The gist of the method: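 HepG2 cells (600/well) mixed with RealTime-Glo MT reagent, settled 5 h at 37 C/5% CO2 before compound addition. Nonlytic NanoLuc luminescence from viable-cell prosubstrate reduction read repeatedly during 40 h treatment at 37 C.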
Assay [11] is described as follows: A CellTox Green Cytotoxicity Assay to monitor cytotoxicity in HEK293 cells - 40 hour (AID 1224871). Note: nearly all actives have a fitted effect of over 45% in size. Note: potency is the fitted concentration of half-maximal effect. The method, boiled down: as §1
Assay [12] is described as follows: qHTS assay to identify small molecule agonists of the constitutive androstane receptor (CAR) signaling pathway - cell viability counter screen (AID 1224836). Note: potency is the fitted concentration of half-maximal effect; nearly all actives have a fitted effect of over 45% in size. The gist of the method:
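Viability read-out: CellTiter-Fluor fluorescence after 23 h compound exposure at 37 C/5% CO2 in double-stable HepG2-CYP2B6-hCAR cells, with PK11195 present at 0.75 uM final; compounds tested in 15-point titration.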

Assay [13] in a line: qHTS assay to identify small molecule antagonists of the estrogen related receptor signaling pathway with the pleiotropic PPARgamma coactivator (PGC) from Tox21 10K library (AID 1224841; call rule not given here). The gist of the method:
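Antagonism in this quantitative HTS is taken from loss of luciferase signal in PGC/ERR cells. Cells (2,000/well) are treated with compounds in DMSO after a 6 h settling period and read by One-Glo luminescence after 18 h.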

For assay [14], the target named is Thyrotropin receptor (Homo sapiens) (UniProt P16473). The assay is described as follows: qHTS assay to identify small molecule agonists of the thyroid stimulating hormone receptor (TSHR) signaling pathway (AID 1224843; calls by dose curve; note: % is set by controls: 0 for no effect and ±100 for the full control effect; nearly all actives have a fitted effect of over 45% in size). The gist of the method: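 TSHR-HEK293 cells in agonist mode, 30 min room-temperature step, then cAMP measured by competitive HTRF (cAMP-d2 with anti-cAMP cryptate) after 1 h at room temperature. Tested at 15 concentrations in triplicate.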
Chain of Thyrotropin receptor (Homo sapiens) (P16473 whole entry, looked up): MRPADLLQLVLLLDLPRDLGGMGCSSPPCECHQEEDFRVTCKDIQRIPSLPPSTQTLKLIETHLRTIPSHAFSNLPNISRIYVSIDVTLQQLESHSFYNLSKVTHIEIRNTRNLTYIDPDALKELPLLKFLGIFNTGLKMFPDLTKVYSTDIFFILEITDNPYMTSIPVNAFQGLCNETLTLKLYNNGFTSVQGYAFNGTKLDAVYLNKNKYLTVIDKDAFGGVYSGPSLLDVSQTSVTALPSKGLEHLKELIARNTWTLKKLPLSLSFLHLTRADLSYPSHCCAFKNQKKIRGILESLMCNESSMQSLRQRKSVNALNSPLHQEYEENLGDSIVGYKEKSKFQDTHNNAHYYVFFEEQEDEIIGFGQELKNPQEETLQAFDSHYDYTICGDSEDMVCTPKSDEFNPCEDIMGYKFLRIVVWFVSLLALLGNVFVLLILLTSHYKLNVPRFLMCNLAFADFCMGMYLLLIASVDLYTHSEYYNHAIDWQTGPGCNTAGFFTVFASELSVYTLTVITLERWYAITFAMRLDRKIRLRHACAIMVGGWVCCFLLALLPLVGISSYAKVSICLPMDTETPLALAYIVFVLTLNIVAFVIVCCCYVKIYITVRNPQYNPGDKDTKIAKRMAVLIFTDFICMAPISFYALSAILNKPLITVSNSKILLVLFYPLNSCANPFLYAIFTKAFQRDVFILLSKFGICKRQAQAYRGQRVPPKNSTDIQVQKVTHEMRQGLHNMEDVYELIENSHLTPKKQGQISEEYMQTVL

Assay [15] is described as follows: qHTS assay to identify small molecule agonists of H2AX (AID 1224845; active = well fitted activation curve with a large enough effect in the signal ratio in the repeat runs, not every such curve was filed as active; the % refers to the signal ratio; note: % is set by controls: 0 for no effect and ±100 for the full control effect). The method, boiled down:
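Wild-type CHO-K1 cells, plated overnight, exposed 3hr at 37C to 15 concentrations (0.76% DMSO final). Lysed, then HTRF anti-pH2AX (S139) cryptate and anti-H2AX-d2 antibodies, 24 hr room temperature; 665/620 nm emission read.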

The nature of assay [16]: qHTS assay to identify small molecule antagonists of the estrogen related receptor (ERR) signaling pathway from Tox21 library (AID 1224848). The method, boiled down:
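ERR reporter cell line (from NTP) seeded 2,000 cells/well, rested 6 h at 37 C/5% CO2, then pin-dosed with compounds in DMSO. After 18 h at 37 C, ONE-Glo added; luminescence read after 30 min at room temperature.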

The nature of assay [17]: qHTS assay to identify small molecule agonists of the estrogen related receptor (ERR) signaling pathway from Tox21 library (AID 1224849; calls by dose curve; note: % is set by controls: 0 for no effect and ±100 for the full control effect; nearly all actives have a fitted effect of over 15% in size). As to conditions: ERR reporter cell line, ONE-Glo luciferase, 18 h; at 92.4 µM (top of the series) unless noted. The method, boiled down:
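Agonist signal is luciferase luminescence from an ERR reporter cell line treated 18 h at 37 C with DMSO-dissolved compounds, read 30 min after ONE-Glo addition at room temperature.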

Assay [18] in a line: qHTS assay to identify small molecule agonists of the estrogen related receptor signaling pathway with the pleiotropic PPARgamma coactivator (PGC) from Tox21 10K library (AID 1224842). Note: % is set by controls: 0 for no effect and ±100 for the full control effect; nearly all actives have a fitted effect of over 15% in size. The method, boiled down:
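PGC/ERR reporter cell line, 2,000 cells per well, incubated 6 h at 37 C before 23 nL compound in DMSO was added. After 18 h at 37 C, One-Glo luminescence read following 30 min at room temperature.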

Assay [19] in a line: qHTS assay to identify small molecule antagonists of the constitutive androstane receptor (CAR) signaling pathway - cell viability counter screen (AID 1224837). Note: % is set by controls: 0 for no effect and ±100 for the full control effect; nearly all actives have a fitted effect of over 45% in size. The method, boiled down:
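Multiplexed cytotoxicity read-out for the CAR antagonist screen: double-stable HepG2-CYP2B6-hCAR cells co-treated with 50 nM CITCO (final) and compound over 15 concentrations, incubated 23 hr, then assessed by CellTiter-Fluor fluorescence.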

Assay [20] is described as follows: qHTS assay to identify small molecule agonists of the hypoxia (HIF-1) signaling pathway (AID 1224846; active = well fitted activation curve with a large enough effect in the signal ratio in the repeat runs, not every such curve was filed as active; the % refers to the signal ratio; note: % is set by controls: 0 for no effect and ±100 for the full control effect). The gist of the method:
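Steps: seed ME-180 HRE-bla cells (2,000/well, 0.5% dialyzed FBS); incubate 5 hrs at 37C; pin-transfer compounds or DMSO; incubate 17 hrs; add LiveBLAzer B/G substrate CCF4-AM; measure reporter activation by FRET.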

Data on seven compounds can be found in PubChem BioAssay (Tox21).

Unmarked numbers belong to inactive results. Records with an inconclusive call do not appear. Activity calls are given as the source filed them. Unless noted, calls come from the whole dose curve; as a rule, active = well fitted curve in the direction sought with a large enough effect in the repeat runs; inconclusive = weak or mixed curves; inactive = no such curve, though single readings can be large; an effect the other way counts as inactive or inconclusive.

Chain of Nuclear receptor subfamily 1 group I member 3 (Homo sapiens) (Q14994 whole entry, looked up): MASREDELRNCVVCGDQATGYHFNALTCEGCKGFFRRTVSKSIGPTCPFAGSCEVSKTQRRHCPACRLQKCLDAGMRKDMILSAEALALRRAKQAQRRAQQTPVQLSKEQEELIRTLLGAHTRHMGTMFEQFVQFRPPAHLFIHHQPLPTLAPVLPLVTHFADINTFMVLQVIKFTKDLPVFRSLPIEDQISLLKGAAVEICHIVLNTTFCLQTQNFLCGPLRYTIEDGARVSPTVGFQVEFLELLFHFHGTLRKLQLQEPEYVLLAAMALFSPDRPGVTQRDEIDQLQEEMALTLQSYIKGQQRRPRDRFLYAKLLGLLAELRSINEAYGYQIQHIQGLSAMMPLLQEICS
Chain of Luciferin 4-monooxygenase (Photinus pyralis) (P08659 whole entry, looked up): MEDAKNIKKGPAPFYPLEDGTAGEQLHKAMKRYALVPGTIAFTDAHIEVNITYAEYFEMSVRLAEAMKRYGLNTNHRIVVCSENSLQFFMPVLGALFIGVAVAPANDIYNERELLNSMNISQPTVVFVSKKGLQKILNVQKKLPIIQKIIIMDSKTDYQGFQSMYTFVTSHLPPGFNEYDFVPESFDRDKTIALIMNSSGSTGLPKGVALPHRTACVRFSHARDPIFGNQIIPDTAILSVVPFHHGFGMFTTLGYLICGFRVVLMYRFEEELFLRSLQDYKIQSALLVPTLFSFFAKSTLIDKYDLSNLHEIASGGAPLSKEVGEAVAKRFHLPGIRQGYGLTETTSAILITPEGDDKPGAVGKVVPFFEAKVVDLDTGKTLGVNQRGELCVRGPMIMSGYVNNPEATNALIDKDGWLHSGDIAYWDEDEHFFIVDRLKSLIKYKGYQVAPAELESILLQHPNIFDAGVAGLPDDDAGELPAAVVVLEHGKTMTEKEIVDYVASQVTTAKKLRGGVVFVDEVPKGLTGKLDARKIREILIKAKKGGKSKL

In the case of `CC=O`, the Potency result in [1], in assay [3] and in assay [9] was “inactive” in each case. In addition, the Potency in assay [2] is 36 µM (active); in assay [4], 25.5 µM (active); in assay [5] it was 40.7 µM (active); in assay [6], 14.9 µM (active); in assay [7] it was 51.3 µM (active); in [8], 0.575 µM (active). Also, the Potency is 32.3 µM (active) in assay [10] and 51.3 µM (active) in [11].
As for `NC(=O)c1nc(-c2cccc(-c3cc(F)ccc3OCC(F)(F)C(F)(F)F)c2)n[nH]1`, the Potency result in [1], in assay [14], in assay [15], in assay [7], in [9] and in assay [10] was “inactive” in each case. The Potency in assay [12] is 61.1 µM (active); in assay [13], 24.3 µM (active); in assay [6], 101 µM (active); in assay [16] it was 17.2 µM (active). Moreover, in assay [17], the activity change, positive = activation was -59.7%.
In the case of `CC(C)(c1cc(Br)c(OCCO)c(Br)c1)c1cc(Br)c(OCCO)c(Br)c1`, the Potency result in assay [1], in assay [2], in [18] and in assay [9] was “inactive” throughout. Moreover, the Potency in assay [13] was 16.8 µM (active); in assay [5], 42.7 µM (active); in assay [6], 87.8 µM (active); in assay [16] it was 11.9 µM (active); in assay [8], 13.5 µM (active). Also, the activity change, positive = activation in assay [17] is -67.7%.
`COc1ccc(-n2nc(CCC(=O)N(C)O)cc2-c2ccc(Cl)cc2)cc1`: the Potency result in assay [1], in [19], in assay [2], in assay [14], in assay [6] and in assay [7] was “inactive” throughout. In addition, the Potency result in [9], in assay [10] and in assay [11] was “inactive” each time. In [5], the Potency was 19 µM (active).
Consider `O=C1NC2CCCCN2C12CCN(CCCN1c3ccccc3CCc3ccc(Cl)cc31)CC2` (stereo not given), for which the Potency entry in assay [1], in assay [3], in assay [18], in assay [5] and in assay [9] was “inactive” throughout. Also, the Potency in [13] is 10.6 µM (active); in [16], 23.7 µM (active); in assay [7] it was 23.9 µM (active); in assay [8] it was 9.52 µM (active); in [10], 23.9 µM (active); in [11] it was 21.3 µM (active). Also, the outcome in assay [20] was inactive. For the same compound, the activity change, positive = activation in assay [17] was -64.1% [at 42.5 µM].
On to `COc1ccc2sc(C(=O)Nc3nnn[nH]3)c(OC(C)C)c2c1`, for which the Potency result in assay [1], in assay [3], in assay [18], in assay [14], in assay [15] and in [6] was “inactive” in each case. The Potency result in assay [7], in [9] and in assay [10] was “inactive” throughout. The Potency in assay [2] is 27.2 µM (active); in assay [13], 24.2 µM (active); in assay [5] it was 24.5 µM (active); in assay [16] it was 24.2 µM (active); in [8], 27.4 µM (active). Further, the compound was classed as inactive in assay [20]. The activity change, positive = activation in [17] is -42.5%.
Take `COc1ccccc1OCCNCC(O)COc1cccc2[nH]c3ccccc3c12` (stereo not given): the Potency entry in assay [1], in assay [2], in assay [3], in [18], in [15] and in assay [9] was “inactive” each time. Moreover, the Potency in [13] is 13.3 µM (active); in assay [6], 49.2 µM (active); in assay [16], 26.6 µM (active); in assay [7], 21.3 µM (active); in assay [8] it was 16.9 µM (active); in assay [10], 23.9 µM (active). For the same compound, the compound was classed as inactive in assay [20]. In addition, the activity change, positive = activation in assay [17] was -52.7% [at 42.5 µM].
